Some test systems named below: NCI-H23 lung; NCI-H226 lung; NCI-H322M lung; HOP-62 NSCLC; NCI-H460 lung; HOP-92 NSCLC; NCI-H522 lung; A549/ATCC NSCLC; 786-0 renal; COLO 205 colon; DU-145 prostate; K-562 leukemia; MALME-3M melanoma; MDA-MB-231 breast; RXF 393 renal; SF-268 CNS; SF-295 CNS; SF-539 CNS; UACC-257 melanoma; M14 melanoma.
Holding throughout (assay): NCI-60 one-dose screen, 48 h (100 = growth as untreated, 0 = no growth, -100 = all killed)
Holding throughout (details): 10 µM unless noted

This is part of a sample that, as a whole, favours compounds with a hit. Of some 83,000 tested, about 20% had one in any assay.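 How to read the values: 0–100, growth inhibition (40 = 60% inhibited); 0, no net growth; -100 to 0, cell death (-40 = 40% of starting cells died; -100 = all dead).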 Values without a mark were called inactive. The source made the active and inactive calls. The calls were made as follows: active = growth percent below 10; inactive = the rest.

For the compound `CN(C)c1ccc(/C=N/NC(=O)CSc2nc3sc4c(c3c(=O)n2-c2ccccc2)CCCCC4)cc1`, the growth was 29.7% in the assay with NCI-H23 lung; 96.5% in the assay on NCI-H226 lung; 44.9% in the assay with NCI-H322M lung; 21.5% in the assay on HOP-62 NSCLC; 1.49% (active) in the assay on NCI-H460 lung; 50.3% with HOP-92 NSCLC. Moreover, the growth was 21.2% in the assay with NCI-H522 lung; 6.63% (active) in the assay with A549/ATCC NSCLC; 45% in the assay on 786-0 renal; 33.8% in the assay on COLO 205 colon; 14.9% in the assay with DU-145 prostate; 63.8% in the assay with K-562 leukemia. Moreover, the growth is 35.5% in the assay on MALME-3M melanoma; 43.8% with MDA-MB-231 breast; -6.22% (active) in the assay on RXF 393 renal; 57.3% in the assay with SF-268 CNS; 19.1% in the assay on SF-295 CNS; 34.6% in the assay with SF-539 CNS. Further, the growth in the assay with UACC-257 melanoma was 64.8%; with M14 melanoma, 46.6%.

In the case of `C#CC#CC#CC#CC#CC#CC#CC#CC[C@@H]1OC[C@H](COC(=O)O[C@@H](C(=O)O[C@H]2C[C@@]3(O)[C@@H](OC(=O)c4ccccc4)[C@@H]4[C@]5(OC(C)=O)CO[C@@H]5C[C@H](O)[C@@]4(C)C(=O)[C@H](OC(C)=O)C(=C2C)C3(C)C)[C@@H](NC(=O)c2ccccc2)c2ccccc2)O1`, the growth in the assay on NCI-H23 lung is 34.5%; in the assay with NCI-H226 lung it was 57.6%; in the assay with NCI-H322M lung, 35.9%; with HOP-62 NSCLC, 55%; with NCI-H460 lung it was 10.6%; in the assay with HOP-92 NSCLC it was 63.7%. For the same compound, the growth with NCI-H522 lung is 48.6%; in the assay on A549/ATCC NSCLC, 36.7%; in the assay on 786-0 renal, 72.9%; with COLO 205 colon, 18.7%; in the assay on DU-145 prostate it was 24.4%; in the assay with K-562 leukemia it was 15.8%. Further, the growth is 43.7% in the assay with MALME-3M melanoma; 45.3% with MDA-MB-231 breast; 22.7% with RXF 393 renal; 51.7% with SF-268 CNS; 25.3% in the assay with SF-295 CNS; 30.2% in the assay with SF-539 CNS. For the same compound, the growth in the assay with UACC-257 melanoma was 55.7%; in the assay with M14 melanoma it was 18.6%.

`CCOC(=O)CC1CSC(N/N=C(/C)c2cccc(C(F)(F)F)c2)=N1` (stereo not given): the growth in the assay with NCI-H23 lung is 103%; in the assay on NCI-H226 lung, 99.6%; in the assay on NCI-H322M lung it was 89.6%; with HOP-62 NSCLC it was 97%; with NCI-H460 lung, 110%; in the assay on HOP-92 NSCLC, 100%. Moreover, the growth in the assay with NCI-H522 lung is 82.2%; with A549/ATCC NSCLC it was 87.7%; with 786-0 renal it was 97%; in the assay with COLO 205 colon, 107%; with DU-145 prostate it was 102%; in the assay on K-562 leukemia, 80.6%. Further, the growth is 95.3% in the assay with MALME-3M melanoma; 94.4% in the assay with MDA-MB-231 breast; 109% with RXF 393 renal; 100% in the assay with SF-268 CNS; 93.5% with SF-295 CNS; 103% in the assay on SF-539 CNS. The growth with UACC-257 melanoma is 87.9%; in the assay on M14 melanoma, 101%.

With `Cc1cc(N2CCOCC2)nc(N(CCCNc2ccnc3cc(Cl)ccc23)Cc2ccc3c(c2)OCO3)n1`, the growth is 13.5% with NCI-H23 lung; 13.8% with NCI-H226 lung; 21.4% with NCI-H322M lung; -17.6% (active) in the assay with HOP-62 NSCLC; -11.5% (active) in the assay with NCI-H460 lung; -25.8% (active) in the assay with HOP-92 NSCLC. Moreover, the growth is -66.4% (active) in the assay on NCI-H522 lung; 2.51% (active) in the assay with A549/ATCC NSCLC; -79% (active) with 786-0 renal; -58.5% (active) in the assay on COLO 205 colon; 20.3% with DU-145 prostate; -43.7% (active) in the assay on K-562 leukemia. The growth with MALME-3M melanoma is -20.5% (active); in the assay on MDA-MB-231 breast, -37.1% (active); with RXF 393 renal it was -75.6% (active); with SF-268 CNS, 15%; in the assay with SF-295 CNS, -69% (active); in the assay with SF-539 CNS, -75.4% (active). The growth with UACC-257 melanoma was -31.5% (active); with M14 melanoma it was -61.1% (active).

As for `Nc1ncnc2c1N=C(c1ccc([N+](=O)[O-])cc1)CC(c1ccc3c(c1)OCO3)N2` (stereo not given), the growth is 83.8% in the assay with NCI-H23 lung; 86.5% in the assay on NCI-H226 lung; 87.3% with NCI-H322M lung; 86.6% in the assay with HOP-62 NSCLC; 96.2% in the assay with NCI-H460 lung; 34% in the assay with HOP-92 NSCLC. Besides, the growth was 84.9% in the assay on NCI-H522 lung; 96.6% in the assay on A549/ATCC NSCLC; 98.7% with 786-0 renal; 96.2% in the assay with COLO 205 colon; 94.6% in the assay on DU-145 prostate; 93.4% in the assay on K-562 leukemia. The growth with MALME-3M melanoma is 107%; in the assay on MDA-MB-231 breast, 75%; in the assay with RXF 393 renal, 75.6%; in the assay with SF-268 CNS, 90.1%; in the assay with SF-295 CNS it was 67.5%; with SF-539 CNS it was 85.7%. Further, the growth was 116% in the assay on UACC-257 melanoma and 119% with M14 melanoma.

Regarding `O=C(Nc1ncc(Cc2cc(C(F)(F)F)ccc2Cl)s1)C(=S)N1CCOCC1`, the growth was 89.8% in the assay on NCI-H23 lung; 88.3% in the assay on NCI-H226 lung; 94.6% with NCI-H322M lung; 93% with HOP-62 NSCLC; 100% in the assay on NCI-H460 lung; 70.4% in the assay with HOP-92 NSCLC. The growth was 74.7% with NCI-H522 lung; 93.8% in the assay with A549/ATCC NSCLC; 94.6% in the assay with 786-0 renal; 96.4% in the assay on COLO 205 colon; 100% in the assay on DU-145 prostate; 82.2% in the assay on K-562 leukemia. The growth is 92.7% in the assay on MALME-3M melanoma; 87.4% in the assay with MDA-MB-231 breast; 92.6% with RXF 393 renal; 88.7% with SF-268 CNS; 88.8% with SF-295 CNS; 101% in the assay on SF-539 CNS. The growth in the assay on UACC-257 melanoma is 95%; with M14 melanoma, 86.7%.

The values are drawn from PubChem BioAssay (NCI).
